Laboratory results from PubChem BioAssay AID651718 (The Scripps Research Institute Molecular Screening Center, 2012).
Among all 360,000 compounds or so, about 2,700 (0.75%) were called active. Rule as the data show it: active = inhibition above about 4.5%; inactive = the rest. Only a selection was taken, and actives are over-represented in it overall.

tested on: Methionine sulfoxide reductase A (Bos taurus); test: inhibition of methionine sulfoxide reductase A – biochemical, absorbance, bovine, HTS, primary screen (AID 651718); details: purified bovine MsrA, absorbance read-out; at 15.5 µM; hits give high values;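 also: 0% = vehicle wells with enzyme and 100% = reference inhibitor wells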

SMILES | inhibition
CCCCCCCCN1C(=O)[C@@H](CC(=O)NCCCC)C[C@@]2(C(=O)OC)C1=C[C@H](C(C)(C)C)O[C@@H]2C | 0.08% (inactive)
O=C(N[C@H](C(=O)N1CCC[C@H]1C(=O)NCCc1ccccc1Cl)c1ccccc1)c1ccccc1 | -1.55% (inactive)
CCN(CC)c1ccc(/C=N/NC(=O)CNC(=O)c2cccnc2)cc1 | 4.63% (active)
CSc1nnc(SCc2nc3sc(C(=O)O)c(C)c3c(=O)[nH]2)s1 | 0% (inactive)
COc1ccc2[nH]c(C(=O)N/N=C/c3cc(OC)c(OC)c(OC)c3)cc2c1 | 6.03% (active)
CCOC(=O)C1=C(C(=O)OCC)C2N(Cc3ccc(C#N)cc3)c3ccccc3[C@@]23C[C@@H](C(=O)OC)N(S(=O)(=O)c2ccc(F)cc2)C3=N1 (stereo partly drawn) | 1.03% (inactive)
CCOc1ccc(/C=C(/C#N)c2nnc(N3CCOCC3)n2-c2ccccc2)cc1OC | 6.28% (active)
COc1cccc(CC(=O)N2CCN(C(=O)C(=O)c3cccc(C(F)(F)F)c3)CC2)c1 | -0.48% (inactive)
O=C(Cc1ccccn1)c1ccc(O)cc1O | 4.91% (active)
CCOc1cccc(NC(=O)Cn2nc(-c3ccc4c(c3)OCCO4)ccc2=O)c1 | -0.18% (inactive)
Cc1ccc(CSc2nsc(C)c2C#N)cc1 | 0.38% (inactive)
COc1ccc(C)cc1NC(=O)CNCc1cccs1 | 1.1% (inactive)
Brc1ccc(COCCc2cn(Cc3ccccc3)c3ccccc23)cc1 | -0.08% (inactive)
Cc1c(C(=O)OCC(=O)N2CCCC2=O)oc2ccccc12 | -1.01% (inactive)
Cc1c(C=O)c2ccccn2c1C(=O)c1ccncc1 | 4.76% (active)
CCc1nnc(NS(=O)(=O)c2ccc(NC(=O)c3cccc(OC(F)(F)C(F)F)c3)cc2)s1 | -0.35% (inactive)
CC(C)(C)n1nc(C2CC2)c(Br)c1NC(=O)c1ccccc1F | -0.05% (inactive)
N/C(=N\OS(=O)(=O)c1cccc([N+](=O)[O-])c1)c1ccncc1 | -0.51% (inactive)
CC(C)OCCCNC(=S)N1CCC(C(=O)c2ccc3c(c2)OCCO3)CC1 | -0.4% (inactive)
Cc1cc2nc3c(=O)[nH]c(=O)nc-3n(C[C@H](O)[C@H](O)[C@H](O)CO)c2cc1C | 2.57% (inactive)
CN(Cc1ccccc1)C(=O)c1ccc(NC2=NC3CS(=O)(=O)CC3S2)cc1 (stereo not drawn) | 1.72% (inactive)
COCCNC(=S)N/N=C/c1c(C)[nH]c2ccccc12 | 5.52% (active)

SMILES | inhibition
NC(=O)c1ccc(-c2csnn2)cc1 | 1.41% (inactive)
CCCN1C(=O)c2[nH]nc(-c3ccccc3)c2C1c1ccccc1 (stereo not drawn) | 0.64% (inactive)
COC(=O)[C@]12C[C@H](CC(=O)NCc3ccc(OC)c(OC)c3)C(=O)N(Cc3ccccc3)C1=C[C@H](C(C)C)O[C@@H]2C1CC1 | 0.87% (inactive)
COc1ccc(-c2ccc(OC(=O)NC3CCS(=O)(=O)C3)cc2)cc1 (stereo not drawn) | -0.4% (inactive)
N#Cc1ccc(S(=O)(=O)NCC(=O)OCC(=O)NCCc2ccccc2)cc1 | 0.77% (inactive)
CCOc1cc(/C=N/NC(=O)c2c(C)nc3ccc(Cl)cn23)ccc1O | 6.4% (active)
CCc1c(-c2ccccc2OC)ncn1CCc1ccccc1OC | 0.48% (inactive)
CCOC(=O)c1c(C)[nH]c(C)c1C(=O)CSc1nc(N)cc(N)n1 | 0.97% (inactive)
N#Cc1c(N)nc2c3c(sc(=N)c2c1N)NC(=O)CC3c1ccccc1Cl (stereo not drawn) | 6.25% (active)
CCCC(=O)N1CCC1(C)C(=O)NS(=O)(=O)c1ccc(Cl)cc1 (stereo not drawn) | -0.68% (inactive)
CCCCNc1cccc2c1S(=O)(=O)N[C@@H](C)CO2 | 0.33% (inactive)
Cc1ccc(C(=O)N/C(=C\c2cn(C)c3ccccc23)C(=O)N2CCN(C)CC2)cc1 | 3.12% (inactive)
CC(=NNC(N)=O)c1ccc(Cl)c(-n2cccc2)c1 | -0.35% (inactive)
CN1CCN(CCC(=O)N/N=C/C=C2\N(C)c3ccccc3C2(C)C)CC1 | 4.78% (active)
CCCc1ccc(OCc2ccc(C(=O)N/N=C/c3cccc([N+](=O)[O-])c3)o2)c(OC)c1 | 0.9% (inactive)
Cc1cc(C)c(S(=O)(=O)NCCCN2CCOCC2)cc1Br | -0.29% (inactive)
O=[N+]([O-])c1ccccc1Nc1ccc(O)cc1 | 2.41% (inactive)
O=C(Cc1c[nH]c2ccccc12)N/N=C/c1cccc(F)c1 | 0.41% (inactive)
Nc1ncnc2c1ncn2C1OC(CO)CC1O (stereo not drawn) | 1.51% (inactive)
CCn1ncc(Br)c1C(=O)Nc1cc(C)ccc1F | 0.75% (inactive)
C=CCNC(=S)NNC(=O)c1ccc(Br)o1 | -0.22% (inactive)
O=[N+]([O-])c1ccc(N=NNc2ccc([N+](=O)[O-])cc2)cc1 | 0.99% (inactive)

SMILES | inhibition
Cc1ccc(C(=O)NC2CCCC(C)C2C)cc1S(=O)(=O)N1CCCCC1 (stereo not drawn) | -0.29% (inactive)
O=C(NCC(c1ccco1)N1CCc2ccccc21)c1cccc(F)c1 (stereo not drawn) | -0.1% (inactive)
CSc1ccc(/C=C/C(=O)NC23CC4CC(CC(C4)C2)C3)cc1 | 3.33% (inactive)
COC(=O)c1ccc(OC(=O)c2cnccn2)cc1 | 0.63% (inactive)
CCCCc1cc(=O)oc2cc(C)cc(OCc3nn[nH]n3)c12 | 2.46% (inactive)
N=C1c2ccccc2-c2ccccc21 | 0.22% (inactive)
COc1ccc(/C=C/C(=O)Nc2cccnc2)cc1OC | 5.32% (active)
Cc1ccc(C(=O)Nc2c(C#N)c(C)c(C)n2Cc2ccccc2)cc1 | -0.41% (inactive)
Cc1ccc(C(=O)N2CCCc3ccccc32)c(Cl)c1 | -0.31% (inactive)
Cc1[nH]c2ccccc2c1CC(=O)Nc1ccc(Nc2cccnc2)c(-c2cccc(Cl)c2)c1 | 0.91% (inactive)
CC(C)[C@@H](C)/C=C/[C@@H](C)[C@H]1CC[C@@H]2[C@]1(C)CCC1[C@]23C=C[C@]2(C[C@@H](O)CC[C@]12C)N(c1ccc([N+](=O)[O-])cn1)O3 (stereo partly drawn) | -1.75% (inactive)
COC(=O)[C@]12C[C@H](CC(=O)NCc3ccc(C)o3)C(=O)N(CCC3=CCCCC3)C1=C[C@H](C(C)(C)C)O[C@@H]2C | -0.16% (inactive)
COc1ccccc1C1=CC(=O)C[C@H](c2ccc(F)cc2)C1 | 1.16% (inactive)
S=c1[nH]nc(-c2ccccc2)n1/N=C/c1c[nH]c2ccccc12 | 5.73% (active)
O=S1(=O)N=C(N(CCO)/N=C/c2ccccc2F)c2ccccc21 | 5.01% (active)
CN1C(=O)C(CC(=O)Nc2ccccc2)S/C1=N/c1nccs1 (stereo not drawn) | 1.53% (inactive)
CC(C)c1ccc(/C=C2\NC(=O)NC2=O)cc1 | 1.9% (inactive)
C/C(=N\NC(=O)COc1c(C)cccc1C)c1cccs1 | -0.04% (inactive)
Cc1cc(NCc2ccco2)n2c(nc3ccccc32)c1C#N | -0.85% (inactive)
COc1ccc(-c2ccccc2C2Cc3nnccc3CN2C(=O)Nc2ccccc2)cc1 (stereo not drawn) | 2.13% (inactive)
O=C(NCc1ccccc1)[C@@H]1CCCN1C(=O)[C@@H](NS(=O)(=O)c1ccc(F)cc1F)C1CCCCC1 | 0.41% (inactive)
CC(C)Cc1oc(C(=O)O)cc1CN | -1.34% (inactive)

SMILES | inhibition
Cc1cc2c(nc1C)CCCN2C | 0.48% (inactive)
CCCCCCCCN1C(=O)[C@@H](CC(=O)NCc2ccc(C)o2)C[C@@]2(C(=O)OC)C1=C[C@H](C(C)(C)C)O[C@@H]2C | -0.4% (inactive)
CCOC(=O)c1c(NC(=S)NC(=O)/C=C/c2cccs2)sc(C)c1C | -0.71% (inactive)
Cc1ccc(NC(=O)N2c3ccccc3SC2c2ccco2)c(C)c1 (stereo not drawn) | -0.74% (inactive)
CCCOc1cccc(C(=O)NCCCNC(=O)c2cccnc2)c1 | -0.09% (inactive)
Oc1ccc(/C=N/Nc2ccc(C(F)(F)F)cn2)cc1O | 7.63% (active)
Cc1cccc(C(=O)NC2CCN(CC(=O)Nc3cccc(Cl)c3)CC2)c1 | -0.97% (inactive)
COc1cccc(-c2nn(C)c3sc(C(=O)N4CCN(c5ccccc5)CC4)cc23)c1 | 4.59% (active)
COC(=O)C1=C(C)N(Cc2ccccc2C(F)(F)F)C(=NCC2CC2)NC1c1cccc(Cl)c1 (stereo not drawn) | -2.13% (inactive)
O=C(CC(=O)c1cccnc1)c1ccccc1 | 2.87% (inactive)
COc1ccc(S(=O)(=O)N(C)CC(=O)N2CCCC2)cc1Cl | -0.26% (inactive)
CCOC(=O)c1cc(C)nc(S(C)(=O)=O)c1C#N | 1.83% (inactive)
COc1ccc(CC(=O)c2ccc(O)cc2O)cc1OC | 5.45% (active)
C[C@H](O)[C@@H]1CN2CCc3ccc(-c4ccc5c(c4)OCO5)cc3[C@@H]2C[C@@H]1N(C)C(=O)C1CCCCC1 | -0.49% (inactive)
COc1cccc(CNCc2ccc3c(c2)OCO3)c1 | 0.46% (inactive)
N#Cc1ccc(OCCCN2CCC(C(O)(c3ccccc3)c3ccccc3)CC2)c(F)c1 | 2.13% (inactive)
O=C(Nc1ccc(C(=O)O)cc1)/C(=C/c1ccc([N+](=O)[O-])cc1)NC(=O)c1ccccc1 | 5.97% (active)
COc1ccc(C(=O)NNC(=O)c2cnccn2)cc1[N+](=O)[O-] | 3.54% (inactive)
Cc1cc(C(=O)N/N=C/c2ccc(O)c([N+](=O)[O-])c2)c(C)n1-c1ccc(F)cc1 | 4.88% (active)
CSc1ccc(/C=C2\NC(=O)NC2=O)cc1 | 7.41% (active)
CC1CCCCN1S(=O)(=O)c1ccc(S(=O)(=O)N(CC(=O)Nc2ccccc2)Cc2cccs2)cc1 (stereo not drawn) | -0.63% (inactive)
CCOc1cc(/C=N/NC(=O)CN2CCCCC2)ccc1O | 0.86% (inactive)
